The source of these data is PubChem BioAssay.

Experiment [1] in a line: antimalarial activity against Dd2 strain (AID 2302;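 active = growth inhibition above 50% at the single 2 µM test dose, taken to imply half-maximal potency below 2 µM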;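 also: 0% = DMSO untreated growth and 100% = chloroquine plus artemisinin killed control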). Conditions: P. falciparum Dd2 in RBCs, LDH growth readout, 72 h; at 2 µM; hits give high values.
A short description of experiment [2]: human hepatoma cell viability loss – ATP luminescence, cytotoxicity control for P. falciparum antimalarial project, primary screen (AID 2303;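 active = inhibition above 50%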;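 also: 0% = DMSO wells and 100% = digitonin-killed cells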). The settings on record: HepG2 viability, 24-48 h, at 10 µM, hits give high values.
Experiment [3] deals with L-lactate dehydrogenase (Plasmodium falciparum (isolate CDC / Honduras)) (UniProt Q27743). Nature of the experiment: PfLDH activity inhibition – cell lysate, 3D7 strain, counter-screen for P. falciparum growth inhibition project (AID 2304).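 Also: 0% = vehicle and 100% = reference inhibitor.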 The settings on record: P. falciparum 3D7 crude extract, LDH APAD/NBT absorbance; at 2 µM; hits give high values.
Sequence of L-lactate dehydrogenase (Plasmodium falciparum (isolate CDC / Honduras)) (Q27743 whole entry, looked up): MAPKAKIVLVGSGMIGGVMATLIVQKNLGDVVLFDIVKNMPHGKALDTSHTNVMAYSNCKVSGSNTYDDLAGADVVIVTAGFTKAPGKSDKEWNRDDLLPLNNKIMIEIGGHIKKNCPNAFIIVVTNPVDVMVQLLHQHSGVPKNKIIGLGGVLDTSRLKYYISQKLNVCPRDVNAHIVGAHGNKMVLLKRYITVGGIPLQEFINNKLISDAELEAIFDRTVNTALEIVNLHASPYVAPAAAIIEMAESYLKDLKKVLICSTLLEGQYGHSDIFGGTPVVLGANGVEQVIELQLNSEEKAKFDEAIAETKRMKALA
Experiment [4] in a line: inhibition of 3D7 malaria parasite growth – strain 3D7 (AID 2306).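 Also: 0% = DMSO wells and 100% = chloroquine plus artemisinin control wells.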 Conditions: P. falciparum 3D7 erythrocytic growth, LDH absorbance, 72 h; at 2 µM; hits give high values.
Experiment [5] addresses Calcium-dependent protein kinase 1 (Plasmodium falciparum (isolate 3D7)) (UniProt P62344). Nature of the experiment: PfCDPK1 kinase inhibitors, biochemical, TCAMS library (AID 1159585; cut-off not given, nearly all actives have IC50 up to about 0.98 µM;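 also: inhibitors leave more ATP so luminescence rises with inhibition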). Conditions: recombinant PfCDPK1, Kinase-Glo ATP depletion luminescence.
The target of experiment [6] is Plasmodium falciparum protein kinase 6 (PK6, PF3D7_1337100) (UniProt Q8IDW1). Nature of the experiment: PfPK6 kinase inhibitors, biochemical, TCAMS library (AID 1159586). The settings on record: recombinant PfPK6, Kinase-Glo ATP depletion luminescence.
Sequence of Plasmodium falciparum protein kinase 6 (PK6, PF3D7_1337100) (Q8IDW1 1-305): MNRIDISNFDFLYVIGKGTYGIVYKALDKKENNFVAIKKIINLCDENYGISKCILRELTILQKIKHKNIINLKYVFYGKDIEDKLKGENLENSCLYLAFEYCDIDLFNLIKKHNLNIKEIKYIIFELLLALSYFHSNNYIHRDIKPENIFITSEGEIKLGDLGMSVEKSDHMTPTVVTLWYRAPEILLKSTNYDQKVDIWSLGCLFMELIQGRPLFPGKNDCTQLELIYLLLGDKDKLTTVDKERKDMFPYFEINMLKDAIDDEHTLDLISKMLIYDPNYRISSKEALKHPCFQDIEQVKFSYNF
Experiment [7] concerns the target Protein kinase 7 (PK7), Plasmodium falciparum 3D7 (PF3D7_0213400) (UniProt Q7YTF7). Nature of the experiment: inhibition of Plasmodium PK7 catalytic activity – biochemical, TCAMS antimalarial set, Kinase-Glo luminescence (AID 1159587). Conditions: recombinant PfPK7, Kinase-Glo ATP depletion luminescence.
Experiment [8] concerns the target Calcium-dependent protein kinase 4 (Plasmodium falciparum (isolate 3D7)) (UniProt Q8IBS5). Nature of the experiment: PfCDPK4 kinase inhibitors, biochemical, TCAMS library (AID 1159588; cut-off not given, nearly all actives have IC50 up to about 0.91 µM). The settings on record: recombinant PfCDPK4, Kinase-Glo ATP depletion luminescence. (In general: Kinase-Glo measures the ATP left after a reaction by luminescence.)

Usually inhibition stands for the relative decrease from the control value, in per cent.

The structures appear in SMILES notation. A number with no mark means an inactive call. For some of these results: Potency and affinity values are given separately. Active and inactive are the calls of the source. Unless noted, no rule for the calls is given here.

Sequence of Calcium-dependent protein kinase 4 (Plasmodium falciparum (isolate 3D7)) (Q8IBS5 whole entry, looked up): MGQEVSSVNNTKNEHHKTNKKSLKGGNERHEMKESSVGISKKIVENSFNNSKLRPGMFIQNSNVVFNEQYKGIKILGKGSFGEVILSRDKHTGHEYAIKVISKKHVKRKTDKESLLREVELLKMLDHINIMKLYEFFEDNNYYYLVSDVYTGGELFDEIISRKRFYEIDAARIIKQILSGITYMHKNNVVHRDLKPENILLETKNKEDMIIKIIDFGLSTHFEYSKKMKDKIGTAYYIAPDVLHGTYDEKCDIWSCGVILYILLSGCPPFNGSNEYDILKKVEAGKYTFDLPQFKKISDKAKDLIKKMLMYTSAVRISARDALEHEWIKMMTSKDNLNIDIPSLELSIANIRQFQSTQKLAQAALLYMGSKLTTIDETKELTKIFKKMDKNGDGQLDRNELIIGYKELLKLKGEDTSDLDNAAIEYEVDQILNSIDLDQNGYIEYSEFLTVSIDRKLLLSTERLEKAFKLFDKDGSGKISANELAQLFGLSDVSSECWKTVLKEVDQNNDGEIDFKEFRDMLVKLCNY
Sequence of Calcium-dependent protein kinase 1 (Plasmodium falciparum (isolate 3D7)) (P62344 whole entry, looked up): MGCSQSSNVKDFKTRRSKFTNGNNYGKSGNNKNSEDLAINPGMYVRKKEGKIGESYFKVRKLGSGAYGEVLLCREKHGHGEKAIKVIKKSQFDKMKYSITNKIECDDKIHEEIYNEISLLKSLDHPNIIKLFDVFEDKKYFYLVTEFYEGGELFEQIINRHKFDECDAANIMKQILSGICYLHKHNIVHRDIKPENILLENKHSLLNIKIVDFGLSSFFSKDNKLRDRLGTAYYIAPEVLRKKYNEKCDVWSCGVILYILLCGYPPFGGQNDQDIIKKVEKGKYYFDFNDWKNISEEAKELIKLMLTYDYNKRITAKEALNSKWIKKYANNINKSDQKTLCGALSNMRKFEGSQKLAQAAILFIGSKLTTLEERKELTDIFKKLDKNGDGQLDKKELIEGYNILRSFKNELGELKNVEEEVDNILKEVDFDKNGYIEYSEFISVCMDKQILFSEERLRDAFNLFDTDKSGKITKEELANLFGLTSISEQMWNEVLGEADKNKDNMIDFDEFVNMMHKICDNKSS
Sequence of Protein kinase 7 (PK7), Plasmodium falciparum 3D7 (PF3D7_0213400) (Q7YTF7 1-343): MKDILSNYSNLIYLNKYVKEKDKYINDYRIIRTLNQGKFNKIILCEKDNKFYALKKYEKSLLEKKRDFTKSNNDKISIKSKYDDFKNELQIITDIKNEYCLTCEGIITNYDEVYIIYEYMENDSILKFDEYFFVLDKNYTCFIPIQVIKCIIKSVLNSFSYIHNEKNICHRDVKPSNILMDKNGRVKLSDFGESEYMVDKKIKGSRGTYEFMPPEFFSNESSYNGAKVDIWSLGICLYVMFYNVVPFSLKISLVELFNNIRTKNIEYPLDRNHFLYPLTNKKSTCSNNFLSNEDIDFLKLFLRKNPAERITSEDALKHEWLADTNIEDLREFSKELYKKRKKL

For the compound `O=C(NCc1cccc(F)c1)c1ccc(O)c(-c2cc(Cl)cc(Cl)c2)c1`, the growth inhibition in experiment [1] and in experiment [4] was 99% (active) each time. In addition, the inhibition in experiment [2] was 0%; in experiment [3], 1%. Moreover, the outcome in experiment [5], in experiment [6], in experiment [7] and in experiment [8] was inactive.
With `CO/C(=C\C=C\c1cc2cc(Cl)c(Cl)cc2[nH]1)C(=O)NCCCN1CCN(c2cccc(CCO)c2)CC1`, the results for the growth inhibition in experiment [1] and in experiment [4] were 32% and 101% (active), respectively. Also, the inhibition in experiment [2] was 61% (active); in experiment [3] it was -1%. For the same compound, the result in experiment [5], in experiment [6], in experiment [7] and in experiment [8] was inactive.
Take `CC(Cc1ccc(CNC(=O)NCc2ccc(CC(C)NCCc3cccc(Cl)c3)cc2)cc1)NCCc1cccc(Cl)c1` (stereo not given): the growth inhibition in experiment [1] is 44%; in experiment [4], 100% (active). Further, the values for the inhibition in experiment [2] and in experiment [3] were 100% (active) and -4%, respectively. Besides, the outcome in experiment [5], in experiment [6], in experiment [7] and in experiment [8] was inactive.
Regarding `CC[C@H](C)CNC(=O)c1cccc(-c2cccc(CNCC3CNCCCO3)c2)n1` (stereo not given in full), the growth inhibition in experiment [1] is 54% (active); in experiment [4], 91% (active). Further, the inhibition in experiment [2] was 15%; in experiment [3], 1%. The outcome in experiment [5], in experiment [6], in experiment [7] and in experiment [8] was inactive.
Consider `Clc1ccc2c(N3CCCNCC3)ccnc2c1`, for which the growth inhibition in experiment [1] was 99% (active); in experiment [4] it was 100% (active). The inhibition in experiment [2] is 11%; in experiment [3], -1%. Besides, the outcome in experiment [5], in experiment [6], in experiment [7] and in experiment [8] was inactive.
`CC(C)Nc1cc(C(=O)N[C@@H](Cc2ccccc2)[C@H](O)CNC2CCCCC2)cc(N2CCCCS2(=O)=O)c1`: the growth inhibition in experiment [1] and in experiment [4] was 98% (active) throughout. The inhibition in experiment [2] was 9%; in experiment [3] it was 4%. Besides, the result in experiment [5], in experiment [6], in experiment [7] and in experiment [8] was inactive.
For the compound `COc1ccc(CNC2CCN(C)CC2)cc1-c1ccc(OC)c(S(=O)(=O)NCc2ccccc2)c1`, the growth inhibition is 95% (active) in experiment [1] and 99% (active) in experiment [4]. The figures for the inhibition in experiment [2] and in experiment [3] were 10% and 5%, respectively. For the same compound, the result in experiment [5], in experiment [6], in experiment [7] and in experiment [8] was inactive.
For the compound `O=C(Nc1ccc2c(ccn2C2CCCN(Cc3cc(F)cc(F)c3F)CC2)c1)c1ccco1` (stereo not given), the growth inhibition in experiment [1] is 94% (active); in experiment [4] it was 89% (active). Moreover, the inhibition was 7% in experiment [2] and -1% in experiment [3]. In addition, the outcome in experiment [5], in experiment [6], in experiment [7] and in experiment [8] was inactive.
Turning to `CCN(CC)CCN(Cc1ccc(-c2ccc(C(F)(F)F)cc2)cc1)C(=O)Cn1c(CCc2cccc(F)c2F)nc(=O)c2ccc(C(F)(F)F)cc21`, the growth inhibition is 55% (active) in experiment [1] and 99% (active) in experiment [4]. The inhibition in experiment [2] was 19%; in experiment [3], -2%. Moreover, the result in experiment [5], in experiment [6], in experiment [7] and in experiment [8] was inactive.
For `C[C@H](NCCC1CCC(NC(=O)N[C@H](C)C(O)(c2ccccc2)c2ccccc2)CC1)c1cccc2ccccc12` (stereo not given in full), the growth inhibition in experiment [1] is 58% (active); in experiment [4] it was 86% (active). The inhibition in experiment [2] was 43%; in experiment [3], -2%. Also, the outcome in experiment [5], in experiment [6], in experiment [7] and in experiment [8] was inactive.
Regarding `Cc1cccc2[nH]c(-c3cccc(-c4cccc(NC(=O)CNC(=O)c5ccc(O)cc5)c4)c3)nc12`, the results for the growth inhibition in experiment [1] and in experiment [4] were 49% and 94% (active), respectively. For the same compound, the inhibition in experiment [2] was 9%; in experiment [3], -1%. Also, the outcome in experiment [5], in experiment [6], in experiment [7] and in experiment [8] was inactive.
In the case of `COc1ccc(CN2CCC(NCc3ccc(C(F)(F)F)cc3)CC2)cc1`, the results for the growth inhibition in experiment [1] and in experiment [4] were -1% and 97% (active), respectively. Further, the values for the inhibition in experiment [2] and in experiment [3] were 37% and 2%, respectively. In addition, the outcome in experiment [5], in experiment [6], in experiment [7] and in experiment [8] was inactive.
In the case of `COc1cccc(Nc2c(C(N)=O)cnc3ccc(-c4ccccc4)cc23)c1`, the results for the growth inhibition in experiment [1] and in experiment [4] were 99% (active) and 98% (active), respectively. Besides, the inhibition was 2% in experiment [2] and -2% in experiment [3]. In addition, the outcome in experiment [5], in experiment [6], in experiment [7] and in experiment [8] was inactive.
Regarding `CC(C)OC(=O)c1cccnc1SCC(=O)Nc1ccc(C(F)(F)F)cc1Cl`, the growth inhibition in experiment [1] is 88% (active); in experiment [4] it was 97% (active). The inhibition in experiment [2] was 3%; in experiment [3], -3%. The outcome in experiment [5], in experiment [6], in experiment [7] and in experiment [8] was inactive.
For `CCN(CC)CCNc1ccnc2[nH]c3ccc(I)cc3c12`, the values for the growth inhibition in experiment [1] and in experiment [4] were 95% (active) and 100% (active), respectively. Besides, the results for the inhibition in experiment [2] and in experiment [3] were 14% and -1%, respectively. Besides, the outcome in experiment [5], in experiment [6], in experiment [7] and in experiment [8] was inactive.
Consider `COc1cccc(Nc2nc(C)cc(NC3CCN(Cc4ccccc4)CC3)n2)c1`, for which the values for the growth inhibition in experiment [1] and in experiment [4] were 46% and 102% (active), respectively. Further, the inhibition is 15% in experiment [2] and 8% in experiment [3]. In addition, the result in experiment [5], in experiment [6], in experiment [7] and in experiment [8] was inactive.
As for `CC(C)[C@H](NC(=O)c1ccc(O)c(-c2ccc(Cl)c(Cl)c2)c1)C(=O)NCCN1CCCCC1`, the growth inhibition in experiment [1] is 98% (active); in experiment [4] it was 99% (active). Besides, the results for the inhibition in experiment [2] and in experiment [3] were -6% and -4%, respectively. Further, the result in experiment [5], in experiment [6], in experiment [7] and in experiment [8] was inactive.
`O=C(Nc1ccccc1)N(Cc1ccc(-c2ccc(CNC3CCCC3)cc2)cc1)C1CCN(Cc2ccccc2)CC1`: the growth inhibition in experiment [1] is 61% (active); in experiment [4], 100% (active). Moreover, the inhibition in experiment [2] was 34%; in experiment [3], -5%. The result in experiment [5], in experiment [6], in experiment [7] and in experiment [8] was inactive.
On to `O=C(/C=C/c1ccc(Cl)c(Cl)c1)NCCCCCN1CCC(NC(=O)Nc2cc(F)cc(F)c2)CC1`, for which the growth inhibition was 6% in experiment [1] and 101% (active) in experiment [4]. The inhibition in experiment [2] is 80% (active); in experiment [3] it was -3%. Besides, the result in experiment [5], in experiment [6], in experiment [7] and in experiment [8] was inactive.
With `O=C(NCc1cccc2ccccc12)C1CCCN(C(=O)c2ccc(O)c(-c3ccc(Cl)c(Cl)c3)c2)C1` (stereo not given), the growth inhibition in experiment [1] is 23%; in experiment [4], 92% (active). The values for the inhibition in experiment [2] and in experiment [3] were 1% and -5%, respectively. Further, the outcome in experiment [5], in experiment [6], in experiment [7] and in experiment [8] was inactive.
